The values below come from PubChem BioAssay (NCATS).

SMILES strings stand for the structures. Inconclusive results are not listed. Active and inactive are the calls of the source. Calls come from the whole dose curve; as a rule, active = well fitted curve in the direction sought with a large enough effect; inconclusive = small, poorly fitted or top-dose-only effect, or another doubt; inactive = no such curve, though single readings can be large; an effect the other way counts as inactive or inconclusive.

Experiment [1] in a line: Primary qHTS for inhibitors of nuclear receptor binding SET domain protein 2 (NSD2) in an RCH-ACV wild type WT cells (2C) (AID 1645877). Note: nearly all actives have a fitted effect of over 70% in size. Note: potency is the fitted concentration of half-maximal effect. On the technique in general: Quantitative high-throughput screening tests each substance at several concentrations.
Experiment [2] addresses Glutathione peroxidase 1 (Homo sapiens) (UniProt P07203). Put plainly: Primary qHTS Assay for Inhibitors of Recombinant Selenoprotein Glutathione Peroxidase 1 (GPX1) (AID 1845191). For activity, negative = inhibition: % is set by controls: 0 for no effect and ±100 for the full control effect. Note: nearly all actives have a fitted effect of over 65% in size. Note: potency is the fitted concentration of half-maximal effect. The method in brief: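 Recombinant GPX1 (10 nM final) was preincubated with compound for 30 min at room temperature, then reacted with 1 mM GSH, 0.5 mM CHP, 0.5 mM NADPH and 100 nM glutathione reductase; NADPH fluorescence (340/450 nm) was read at 0 and 15 min.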

For experiment [3], the target named is Phospholipid hydroperoxide glutathione peroxidase GPX4 (Homo sapiens) (UniProt P36969). Nature of the experiment: Primary qHTS Assay for Inhibitors of Recombinant Selenoprotein Glutathione Peroxidase 4 (GPX4) (AID 1845192). For activity change, negative = inhibition: series mostly up to about 50 µM; % is set by controls: 0 for no effect and ±100 for the full control effect. Note: nearly all actives have a fitted effect of over 65% in size. Note: potency is the fitted concentration of half-maximal effect. The method in brief:
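GR-coupled readout: 100 nM GR, 1 mM GSH, 0.5 mM NADPH; NADPH fluorescence (ex 340/em 450 nm) read at t=0 and after 15 min RT. GPX4 200 nM, preincubated 30 min with compound; substrate 0.5 mM CHP.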

Experiment [4] has as its target Luciferin 4-monooxygenase (Photinus pyralis) (UniProt P08659). Put plainly: Primary firefly luciferase (FLuc) qHTS assay for identification of artifact compounds. (AID 1845220).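 For activity change, negative = inhibition: series mostly up to about 54 µM; plate controls were DMSO vehicle for no effect and no enzyme for full effect.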 Note: nearly all actives have a fitted effect of over 60% in size. The method in brief: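 In this counter-screen for luciferase artifacts, test compounds met substrate (10 uM each luciferin and ATP) before 10 nM enzyme started the reaction. Light output was measured 5 min later.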

Experiment [5] in a line: Primary fluorescence-based thiol-reactive (MSTI) qHTS assay for identification of artifact compounds. (AID 1845221).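 For activity change, negative = thiol reactive: series mostly up to about 54 µM; thiol-reactive compounds lower the probe fluorescence signal.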 Note: nearly all actives have a fitted effect of over 65% in size. Note: potency is the fitted concentration of half-maximal effect. The method in brief: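 Probe: MSTI 4 uM, PBS pH 7.4, 2% DMSO. Incubation 1 h, RT, light-protected. Readout fluorescence 525/598 nm.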
Experiment [6] relates to Nanoluciferase (engineered Oplophorus gracilirostris luciferase). Nature of the experiment: Primary Nanoluciferase (NLuc) qHTS assay for identification of artifact compounds. (AID 1845222).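 Note: NLuc secreted into diluted conditioned medium of S16 cells; series mostly up to about 54 µM; 0% = DMSO and -100% = no enzyme.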 The method in brief: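 Using secreted nanoluciferase in S16 culture medium (0.22 um filtered, 1:55 dilution), compounds were preincubated 15 min at RT. Signal was generated with Nano-Glo reagent (1:100) over 5 min.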

Experiment [7] is described as follows: Primary redox qHTS assay for identification of artifact compounds. (AID 1845223).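 Note: 0% = DMSO and 100% = reference compound.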 Summed up:
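Amplex Red (25 uM) and HRP (250 mU/mL) in HBSS, with compounds for 15 min, then 250 uM DTT for 30 min, room temperature, dark. Fluorescence 525/598 nm read; normalized to DMSO and 10 uM DA3003; Hill fit.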

Sequence of Phospholipid hydroperoxide glutathione peroxidase GPX4 (Homo sapiens) (P36969 whole entry, looked up): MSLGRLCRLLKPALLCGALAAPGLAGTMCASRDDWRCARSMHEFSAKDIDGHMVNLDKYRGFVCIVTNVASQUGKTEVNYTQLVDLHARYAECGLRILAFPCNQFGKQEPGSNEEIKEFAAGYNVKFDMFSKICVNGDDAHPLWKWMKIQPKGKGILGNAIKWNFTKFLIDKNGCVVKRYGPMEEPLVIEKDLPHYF
Sequence of Glutathione peroxidase 1 (Homo sapiens) (P07203 whole entry, looked up): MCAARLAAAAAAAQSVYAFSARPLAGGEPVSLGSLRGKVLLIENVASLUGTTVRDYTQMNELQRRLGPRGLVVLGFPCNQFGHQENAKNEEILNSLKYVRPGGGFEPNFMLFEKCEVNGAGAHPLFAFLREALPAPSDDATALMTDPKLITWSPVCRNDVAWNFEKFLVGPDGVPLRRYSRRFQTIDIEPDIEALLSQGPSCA

Take `CC1=CC(=O)[C@]2(O[C@@H]3O[C@@H](C)[C@H](O)[C@@H](O)[C@H]3OC(=O)/C=C/c3ccccc3)C=CO[C@@H](O[C@@H]3O[C@H](CO)[C@@H](O)[C@H](O)[C@H]3O)[C@H]12`: the Potency result in experiment [1], in experiment [2], in experiment [3], in experiment [4], in experiment [6] and in experiment [7] was “inactive” in each case. The Potency in experiment [5] was 2.51 µM (active).
Regarding `CC1(CCOC2OC(CO)C(O)C(O)C2O)CCC23OC2(C1)C(O)CC1C(C)(C(=O)O)CCCC13C` (configuration not stated), the Potency result in experiment [1], in experiment [2], in experiment [3], in experiment [4], in experiment [5] and in experiment [6] was “inactive” each time. Moreover, the Potency result in experiment [7] was “inactive”.
For the molecule `CCc1cc(CN2CC(C(=O)O)C2)sc1-c1noc(-c2ccc(Oc3ccccc3)cc2)n1`, in experiment [1], the Potency is 10 µM (active). For the same molecule, the Potency entry in experiment [2], in experiment [3], in experiment [4], in experiment [5], in experiment [6] and in experiment [7] was “inactive” each time.
As for `C[C@@H]1C(=O)O[C@H]2[C@H](O)C34[C@H]5C[C@@H](C(C)(C)C)C36[C@@H](OC(=O)[C@@H]6O)O[C@@]4(C(=O)O5)[C@@]12O` (some centres not stated), the Potency result in experiment [1], in experiment [2], in experiment [3], in experiment [4], in experiment [5] and in experiment [6] was “inactive” each time. In experiment [7], the Potency entry is “inactive”.
In the case of `C[C@H](Nc1ncnc2nc[nH]c12)c1cc2ccc(F)cc2nc1-c1ccccn1`, the Potency in experiment [1] was 1.18 µM (active). The Potency entry in experiment [2], in experiment [3], in experiment [4], in experiment [5], in experiment [6] and in experiment [7] was “inactive” each time.
As to `CC1(C)CC[C@]2(C(=O)O[C@@H]3O[C@H](CO[C@@H]4O[C@H](CO)[C@@H](O)[C@H](O)[C@H]4O[C@@H]4O[C@H](CO)[C@@H](O)[C@H](O)[C@H]4O)[C@@H](O)[C@H](O[C@@H]4O[C@H](CO)[C@@H](O)[C@H](O)[C@H]4O)[C@H]3O)CC[C@]3(C)C(=CCC4[C@@]5(C)CC[C@@H](O)[C@@](C)(C(=O)O[C@@H]6O[C@H](CO)[C@@H](O)[C@H](O)[C@H]6O)C5CC[C@]43C)[C@@H]2C1` (some centres not stated), the outcome in experiment [1] is “inactive [at 9.23 µM]”; in experiment [3], “inactive [at 9.73 µM]”. In addition, the activity, negative = inhibition in experiment [2] is -10.6% [at 9.52 µM] (inactive); in experiment [6], 2% [at 11.6 µM] (inactive). Besides, the activity change, negative = inhibition in experiment [4] is 2.91% [at 11.6 µM] (inactive). The activity change, negative = thiol reactive in experiment [5] is 344% [at 11.5 µM] (inactive). In experiment [7], the redox activity (% of DA3003) is 5.34% [at 11.5 µM] (inactive).
Regarding `Cc1[nH]nc(C(F)(F)F)c1Cc1sc2c(c1C(=O)N1C[C@](C)(O)CO1)c(=O)n(C)c(=O)n2C(C)C`, the Potency result in experiment [1], in experiment [2], in experiment [3], in experiment [4], in experiment [5] and in experiment [6] was “inactive” each time. For the same molecule, the Potency result in experiment [7] was “inactive”.
In the case of `CC(C)S(=O)(=O)NC[C@H](C)c1ccc(NC(=O)c2cc(F)cc(F)c2)cc1`, the Potency entry in experiment [1], in experiment [2], in experiment [3], in experiment [4], in experiment [5] and in experiment [6] was “inactive” each time. For the same molecule, in experiment [7], the Potency entry is “inactive”.
For the molecule `O=C(Cc1ccc(-c2ccccc2)cc1)NC1CCC1`, the Potency result in experiment [1], in experiment [2], in experiment [3], in experiment [4], in experiment [5] and in experiment [6] was “inactive” throughout. Further, in experiment [7], the Potency entry is “inactive”.
On to `O=C(NCc1ccc(S(=O)(=O)c2cc(F)cc(F)c2)cc1)c1ccc2nccn2c1`, for which the Potency entry in experiment [1], in experiment [2], in experiment [3], in experiment [4], in experiment [5] and in experiment [6] was “inactive” in each case. In addition, in experiment [7], the Potency entry is “inactive”.
Regarding `CC(C)(O)C1CCC(C)(C2CCC3(C)C4CCC5C(C)(C(=O)OC6OC(CO)C(O)C(O)C6O)C(O)CC(O)C56CC46CCC23C)O1` (configuration not stated), the Potency result in experiment [1], in experiment [2], in experiment [3], in experiment [4], in experiment [5] and in experiment [6] was “inactive” throughout. Besides, the Potency entry in experiment [7] is “inactive”.
Consider `COc1cc2ncnc(Nc3cccc(O)c3)c2cc1OC`, for which, in experiment [1], the Potency is 3.25 µM (active). Moreover, the Potency entry in experiment [2], in experiment [3], in experiment [4], in experiment [5], in experiment [6] and in experiment [7] was “inactive” in each case.
On to `C[C@@H]1O[C@@H](OC[C@H]2O[C@@H](OC(CCCCc3ccc(O)cc3)CCc3ccc(O)cc3)[C@H](O)[C@@H](O)[C@@H]2O)[C@H](O)[C@H](O)[C@H]1O` (some centres not stated), for which the Potency result in experiment [1], in experiment [2], in experiment [3], in experiment [4], in experiment [6] and in experiment [7] was “inactive” throughout. Also, the Potency in experiment [5] was 7.93 µM (active).
Turning to `CCn1c(=O)c(-c2ccn[nH]2)cc2c(C)nc(N)nc21`, the Potency is 1.18 µM (active) in experiment [1], 4.09 µM (active) in experiment [2] and 2.55 µM (active) in experiment [3]. The Potency entry in experiment [4], in experiment [5], in experiment [6] and in experiment [7] was “inactive” throughout.
In the case of `CC(=O)C1=CCC2C3CCC4CC(O[C@@H]5O[C@H](CO)[C@@H](O[C@@H]6O[C@@H](C)[C@H](O)[C@@H](O)[C@H]6O)[C@H](O)[C@H]5O[C@@H]5O[C@H](CO)[C@@H](O)[C@H](O)[C@H]5O)CCC4(C)C3CCC12C` (some centres not stated), the Potency result in experiment [1], in experiment [2], in experiment [3], in experiment [4], in experiment [5] and in experiment [6] was “inactive” throughout. Also, the Potency entry in experiment [7] is “inactive”.
As for `Cc1nc2sc(C(=O)NCc3ccncc3)c(N)c2c(C)c1Cl`, the Potency entry in experiment [1], in experiment [3], in experiment [4], in experiment [5], in experiment [6] and in experiment [7] was “inactive” in each case. For the same molecule, the Potency in experiment [2] was 12.8 µM (active).
